# Assay results taken from PubChem BioAssay (NCI).
# The panel holds about 79,000 compounds, 15% with a hit somewhere; the sample as a whole holds those more often. Activity calls are given as the source filed them. Cut-off read from the data, not from the text of the source: active = growth inhibition above about 70%; inactive = the rest.
# Assay: NCI Yeast Anticancer Drug Screen. Data for the mlh1 rad18 strain (AID 175)
# Settings: S. cerevisiae mlh1 rad18 strain growth inhibition; at 5.0 µM (retest, dose inferred, filed as 0.5); hits give high values
# Procedure, shortened: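 Growth inhibition of the yeast strain was measured after compound exposure and expressed relative to vehicle-treated controls. The strain carries defined defects in DNA damage repair.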
row,Compound,growth inhibition
1,Oc1ccccc1N=CC1CCCCC1,-32% (inactive)
2,CC(O[Si](c1ccccc1)(c1ccccc1)C(C)(C)C)[C@H](NC(=O)OC(C)(C)C)C(=O)O[Si](c1ccccc1)(c1ccccc1)C(C)(C)C (some centres not stated),93% (active)
3,Cn1c(=O)c2c3oc(=O)cc(O)c3c(=O)n3c4ccccc4n(c1=O)c23,53% (inactive)
4,CCCCCCCCCCCCCCC(O)C(=O)O (configuration not stated),-2% (inactive)
5,O=[N+]([O-])c1cc(I)cc(/C=N/NS(=O)(=O)c2ccc(F)cc2)c1O,17% (inactive)
6,CCC/C=C1/OC(=O)C2=C[C@H]3CC[C@]21[C@]1(OC(=O)C2=C1CCC=C2)[C@H]3CCC,14% (inactive)
7,C=C(CC)C[C@@H]1C[C@]2(C(=O)OC)c3[nH]c4ccccc4c3CCN2C1=O,0% (inactive)
8,Cc1ccc(N2C(=O)C(Cl)=C(Cl)C2=O)cc1,14% (inactive)
9,COc1cc2c(cc1O)CCCCC2,-3% (inactive)
10,CC(C)Cc1cc(O)cc2ccccc12,0% (inactive)
11,CCN(CC)Cc1cc(Nc2c3ccccc3nc3c4ccccc4n(C)c23)ccc1O,-10% (inactive)
12,CC(=O)Nc1ccc(-c2csc(Nc3ccnc4cc(Cl)ccc34)n2)cc1,3% (inactive)
13,NNc1ccccc1F,-58% (inactive)
14,O=C(O)C1(Cc2ccc3c(c2)CCC3)Cc2ccccc2C1=O (configuration not stated),1% (inactive)
15,c1cc2cc(Cc3ccc4[nH]ccc4c3)ccc2[nH]1,32% (inactive)
16,COc1cc(C(c2cc3c(cc2O)OCO3)N2CCOCC2)ccc1O (configuration not stated),-5% (inactive)
17,Cc1c(N)nc(C2CC(=O)N2CC(N)C(N)=O)nc1C(=O)NC(C(=O)NC(C)C(O)C(C)C(=O)NC(C(=O)NCCc1nc(-c2nc(C(=O)NCCNCC(C)O)cs2)cs1)C(C)O)C(OC1OC(CO)C(O)C(O)C1OC1OC(CO)C(O)C(OC(N)=O)C1O)c1cnc[nH]1 (configuration not stated),97% (active)
